Screening data as filed in PubChem.
Rows were chosen to be rich in hits. Some 1.8% of all compounds tested hit in one or more screens of this group.
KAT2A inh: blocks human GCN5L2 histone acetyltransferase. GCN5L2 HAT assay, ThioGlo1 CoA-SH fluorescence. hit rate 0.21% among 390,000. Potency, µM (highest dose often 58.9 µM), hits mostly inhibitors. Q92830
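Enzyme at 20nM final was mixed with library compounds for 15 min at room temperature. Peptide H3(1-25) at 75uM, acetyl-CoA at 70uM and ThioGlo1 at 50uM were then added. Plates were read immediately and after 20 min (Ex340nm/Em540nm).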
VDR inh: vitamin D3 receptor (human) inhibition. AID 504847. P11473. VDR-SRC2-3 peptide fluorescence polarization, 2 h. hit rate 0.93% among 400,000. Potency, µM, most hits filed as inhibitors
Target sequence (P11473 whole entry, looked up): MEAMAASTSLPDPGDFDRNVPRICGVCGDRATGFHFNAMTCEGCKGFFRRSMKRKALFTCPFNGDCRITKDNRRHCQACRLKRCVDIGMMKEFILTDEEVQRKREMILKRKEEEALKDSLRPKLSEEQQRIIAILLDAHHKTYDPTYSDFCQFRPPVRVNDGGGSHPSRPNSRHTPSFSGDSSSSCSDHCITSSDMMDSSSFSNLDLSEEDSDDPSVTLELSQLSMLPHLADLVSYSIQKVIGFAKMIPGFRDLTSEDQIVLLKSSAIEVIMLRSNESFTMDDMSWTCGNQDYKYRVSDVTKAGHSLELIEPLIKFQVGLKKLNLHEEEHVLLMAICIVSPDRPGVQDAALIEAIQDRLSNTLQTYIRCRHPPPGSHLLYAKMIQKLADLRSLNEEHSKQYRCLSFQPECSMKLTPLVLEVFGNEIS
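Two reagent solutions held at 4 deg C in the dark were dispensed, compounds pinned at 23 nl, and the mixture incubated 2 h at room temperature. Read-out: fluorescence polarization of VDR–SRC2-3 peptide binding.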
rTrxR1 inhibitor: rat TrxR1 inhibition | O89049 | recombinant rTrxR1, NADPH fluorescence consumption, selenite substrate | Potency, µM (titrated, usually from 114 µM), usual class: inhibitors | hit rate 1% among 390,000; note: nearly all actives have a fitted effect of over 65% in size
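Rat TrxR1 (90 nM in the dispensed reagent) was pre-reduced with 400 uM NADPH for 5 min at room temperature, then incubated with compound for 15 min. After 400 uM selenite was added, NADPH fluorescence (Ex 340/Em 450 nm) was followed for 8 min.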
TrxR1 substrate: rat thioredoxin reductase 1 substrate activity. hit rate 0.01% among 390,000. O89049. Potency, µM (doses to about 114 µM). purified TrxR1 substrate turnover, NADPH consumption readout; note: nearly all actives have a fitted effect of over 50% in size
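Rat TrxR1, dispensed at 90 nM, was prereduced with 400 uM NADPH (final) for 5 min at ~22 deg C, then incubated with compound 15 min before 400 uM selenite. A first-read NADPH fluorescence drop versus no-compound background flagged substrates.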
Of the large screens only hits and unclear results are named; the others gave an inactive call; ! = a repeat was not active. Calls come from the whole dose curve; as a rule, active = well fitted curve in the direction sought with a large enough effect; inconclusive = small, poorly fitted or top-dose-only effect, or another doubt; inactive = no such curve, though single readings can be large; an effect the other way counts as inactive or inconclusive.

CO/N=C(/C(=O)N[C@@H]1C(=O)N2C(C(=O)O)=C(CSc3cnns3)CS[C@H]12)c1csc(N)n1	VDR inh 35µM (no result: rTrxR1 inhibitor, TrxR1 substrate)
COc1ccc(C(=O)OCC(=O)Nc2ccccc2)cc1[N+](=O)[O-]	none
CC(=O)Nc1ccc(SC[C@H](Cc2ccccc2)N2CC[C@@H](N)CCC2=O)cc1	none (no result: KAT2A inh, VDR inh)
CC1CC(CC(=O)NNc2nc(-c3ccccc3)cs2)C(=O)O1 (configuration not stated)	none
O=C1c2cc(S(=O)(=O)NCCO)ccc2-c2ccc(S(=O)(=O)NCCO)cc21	none
O=C1CSC(c2cn(-c3ccccc3)nc2-c2cc3ccccc3o2)N1Cc1ccccc1 (configuration not stated)	none
COc1ccc(OC)c(NS(=O)(=O)c2cc3c(cc2Cl)N(C(C)=O)CCO3)c1	rTrxR1 inhibitor 18µM
COC(=O)c1sc(NC(=O)c2ccc([N+](=O)[O-])o2)c(C#N)c1C	rTrxR1 inhibitor 14µM, TrxR1 substrate inconclusive
CN(C)c1ccc(C=c2c3cc([N+](=O)[O-])ccc3n3c2cc(-c2ccccc2)[n+]3C)cc1	VDR inh inconclusive, rTrxR1 inhibitor 40µM (no result: KAT2A inh)
Clc1ccccc1-c1nc(NC2CCNCC2)c2ccccc2n1	KAT2A inh 28µM, VDR inh 40µM (no result: rTrxR1 inhibitor, TrxR1 substrate)
Cc1noc(C)c1-c1nc(NCc2cccs2)c2ccccc2n1	KAT2A inh 22µM, VDR inh 45µM (no result: rTrxR1 inhibitor, TrxR1 substrate)
Cc1cc(O)c(C(C)C)cc1N=Nc1ccccc1C(=O)O	none
Oc1c(Br)cc(Br)cc1/C=N/c1nccs1	VDR inh inconclusive, rTrxR1 inhibitor 35µM
CCOc1ccc2nc(N3CCCC(C(=O)NCCc4ccc(OC)cc4OC)C3)sc2c1 (configuration not stated)	none
CCOC(=O)c1ccccc1NC(=O)CSc1cn(CC(=O)N2CCCCCC2)c2ccccc12	none
Cc1ccc(OCC(=O)Nn2cnnc2)c(Br)c1	none
COc1cc(N(C)C)ccc1C=c1c2ccccc2n2c1cc(-c1ccccc1)[n+]2C	VDR inh 79µM (no result: KAT2A inh)
O=C(c1ccccc1NS(=O)(=O)c1ccc([N+](=O)[O-])cc1[N+](=O)[O-])N1O[C@@H]2C=C[C@H]1C2	VDR inh 45µM, rTrxR1 inhibitor 3.2µM
CC[C@H](C)[C@H](NC(=O)[C@H](Cc1ccc(O)cc1)NC(=O)[C@H](Cc1cnc[nH]1)NC(=O)[C@H](CCCNC(=N)N)NC(=O)[C@H](CC(C)C)NC(=O)[C@H](C)NC(=O)[C@H](CO)NC(=O)[C@H](Cc1ccc(O)cc1)NC(=O)[C@H](Cc1ccc(O)cc1)NC(=O)[C@H](CCCNC(=N)N)NC(=O)[C@H](C)NC(=O)[C@H](CC(C)C)NC(=O)[C@H](CC(=O)O)NC(=O)[C@H](CCC(=O)O)NC(=O)[C@H](C)NC(=O)[C@@H]1CCCN1C(=O)[C@H](C)NC(=O)[C@H](CC(=O)O)NC(=O)[C@H](CCC(=O)O)NC(=O)CNC(=O)[C@@H]1CCCN1C(=O)[C@H](CC(N)=O)NC(=O)[C@H](CC(=O)O)NC(=O)[C@@H]1CCCN1C(=O)[C@H](CCCCN)NC(=O)[C@H](CO)NC(=O)[C@@H]1CCCN1C(=O)[C@@H](N)Cc1ccc(O)cc1)C(=O)N[C@@H](CC(N)=O)C(=O)N[C@@H](CC(C)C)C(=O)N[C@@H](CC(C)C)C(=O)N[C@H](C(=O)N[C@@H](CCCNC(=N)N)C(=O)N1CCC[C@H]1C(=O)N[C@@H](CCCNC(=N)N)C(=O)N[C@@H](Cc1ccc(O)cc1)C(N)=O)[C@@H](C)O	none (no result: rTrxR1 inhibitor, TrxR1 substrate)
Cc1cc(C)cc(N2C(=O)CS(=O)(=O)C23C(=O)N(C)c2ccccc23)c1 (configuration not stated)	none
Cc1cccc(-c2nsc(SCC(=O)NCc3ccco3)n2)c1	none
CCCCCCCCCC[n+]1cccc(Br)c1	none (no result: KAT2A inh, VDR inh)
CCC(C)c1cc([N+](=O)[O-])cc([N+](=O)[O-])c1OC(=O)OC(C)C (configuration not stated)	VDR inh 11µM (no result: rTrxR1 inhibitor, TrxR1 substrate)
Cc1nc2ccccc2n2c(O)c(CC(=O)O)cc12	rTrxR1 inhibitor 35.5µM
CC(C)(C)c1ccc(S(=O)(=O)/C=C/C#N)cc1	KAT2A inh inconclusive, VDR inh 6.3µM, rTrxR1 inhibitor 2.1µM!
Cc1ccc(CN(C)C(=O)c2cccc(S(=O)(=O)N3CCc4ccccc4C3)c2)o1	rTrxR1 inhibitor 40µM
Cc1cc(NS(=O)(=O)c2ccc(NC(=S)NC(=O)c3cccnc3)cc2)no1	none
C1NNCC12CNNC2	none (no result: KAT2A inh, VDR inh)
Cc1cccc(Oc2nc3ccccn3c(=O)c2/C=C(\C#N)C(=O)NC2CCS(=O)(=O)C2)c1 (configuration not stated)	VDR inh inconclusive
O=C1NCCCC2c3c(cc(Br)c(O)c3Br)OC12N1CCCCC1 (configuration not stated)	rTrxR1 inhibitor 25µM
N#CC1=C(N)Oc2cc3ccccc3cc2C1c1cccnc1 (configuration not stated)	none
C=C[C@@H](C1=CC(=O)C(OC)=C(OC)C1=O)c1ccccc1	VDR inh 4µM (no result: KAT2A inh, rTrxR1 inhibitor, TrxR1 substrate)
N#Cc1ccccc1NC(=S)NC(=O)c1cccs1	rTrxR1 inhibitor 2.2µM
COc1ccc(C2C(C#N)=C(N)Oc3cc(O)ccc32)cc1OC (configuration not stated)	none
COc1ccc(N2C(S)=C(C#N)C(=O)NC2c2ccco2)cc1 (configuration not stated)	VDR inh 40µM
C(C#CCCCCCCCCC[n+]1ccccc1)#CCCCCCCCCC[n+]1ccccc1	rTrxR1 inhibitor 56µM
CCCS(=O)(=O)c1nc(S(=O)(=O)c2ccc(C)cc2)c(NCc2ccccn2)s1	rTrxR1 inhibitor 20µM
COc1ccccc1N1CCN(Cc2ccc(O)c3ncccc23)CC1	none
O=C1CC(c2ccccc2)Cc2[nH]c(=O)c(C(=O)O)cc21 (configuration not stated)	none (no result: KAT2A inh, VDR inh)
COc1ccc(CN(Cc2ccccc2)C(=O)COC(C)=O)cc1COc1ccc(NC(C)=O)cc1	none (no result: KAT2A inh)
CC1CCN(C(c2ccc(N(C)C)cc2)c2nnnn2C(C)(C)C)CC1 (configuration not stated)	VDR inh 50µM, rTrxR1 inhibitor inconclusive
COC(=O)/C(=C/c1c[nH]c2ccccc12)[N+](=O)[O-]	rTrxR1 inhibitor 13µM
COc1cc2ccc(=O)oc2c(O[C@@H]2O[C@H](CO)[C@@H](O)[C@H](O)[C@H]2O)c1O	KAT2A inh 22µM
COc1cc(C=c2c3ccccc3n3c2cc(-c2ccccc2)[n+]3C)cc(OC)c1OC	rTrxR1 inhibitor 50µM (no result: KAT2A inh)
O=C(NCC1CCCO1)c1nn2c(C(F)(F)F)cc(-c3ccc(Br)o3)nc2c1Br (configuration not stated)	rTrxR1 inhibitor 14µM
COc1cccc(-c2nc(CS(=O)CC(=O)NC(C)CCc3ccccc3)c(C)o2)c1 (configuration not stated)	rTrxR1 inhibitor 28µM
Cc1c(CNC2CCCCCC2)c(C(=O)O)c(C)n1Cc1cccc(Cl)c1	none
Cc1cc(C)c(NC(=S)NCC2CCN(C(C)c3ccccc3)C2)c(C)c1 (configuration not stated)	VDR inh 45µM
COc1cc(OC)c(NC(=O)C2CCCN(c3ncnc4c3nc3n4CCCCC3)C2)cc1Cl (configuration not stated)	none
CCOC(=O)CNC(=O)CSc1nc(-c2cccc(C)c2)ns1	VDR inh 79µM
COc1cc(/C=C2\N=C(c3ccccc3)OC2=O)ccc1OC(C)=O	none
Cc1ccc(C(=O)COC(=O)C(Cc2c[nH]c3ccccc23)NC(=O)c2ccc(C(C)(C)C)cc2)cc1 (configuration not stated)	none
O=C(O)C(S)[C@@H](S)C(=O)O (some centres not stated)	KAT2A inh 7.1µM, VDR inh 4µM (no result: rTrxR1 inhibitor, TrxR1 substrate)
O=S(c1cc(Cl)cc(Cl)c1O)c1cc(Cl)cc(Cl)c1O	KAT2A inh inconclusive, VDR inh 40µM (no result: rTrxR1 inhibitor, TrxR1 substrate)
Cc1ccn(S(=O)(=O)c2ccc(C(C)(C)C)cc2)n1	none (no result: KAT2A inh)
O=C(NCc1ccco1)/C(=C/c1ccco1)NC(=O)c1ccc(Br)o1	rTrxR1 inhibitor 50.1µM
COc1cc2c(NC3CCN(C)CC3)nc(N3CCCCC3)nc2cc1OCCOCCN(C)C	rTrxR1 inhibitor inconclusive (no result: KAT2A inh, VDR inh)
NC(=O)Nc1ccc(/C=C2\C=Cc3ccccc32)cc1	none (no result: KAT2A inh, VDR inh)
COc1ccc(CCNC(=O)c2cnn3c2NC(=C2CC2)C=C3C(F)F)cc1OC	none (no result: KAT2A inh, VDR inh)
N#C/C(=C/c1ccc(N2CCOCC2)o1)C(=O)Nc1ccccc1	none
CC1=NN(c2ccccc2)C(=O)/C1=C/N(C)C	none
O=C(O)/C=C/C(=O)Nc1ccccc1C(=O)Nc1ccccc1	rTrxR1 inhibitor 40µM
